Experimental data: PubChem BioAssay AID1222 (Sanford-Burnham Center for Chemical Genomics, 2008)
Screen size: about 190,000 compounds; fewer than 10 were called active. Not all results are given here. Entries with a potency or affinity are not part of this list. Values without a mark were called inactive.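 How the source made its calls: active means EC50 below 50 µM in the dose-response confirmation; inactive means the rest.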

test: rescue of cells from ER stress-induced death, primary screen, 384-well, CSM14.1, thapsigargin, ATP luminescence (AID 1222); details: CSM14.1 thapsigargin-induced death rescue, at 20 µM, active compounds read high;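 further: death triggered by thapsigargin at about 15 µM added after 2 h compound pretreatment; cell ATP read after overnight thapsigargin exposure of roughly 18 to 22 hours; reference of the scale not given here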

SMILES	cellular ATP content (survival) [%]
CCOC(=O)c1cnc(-n2nc(C)cc2C)nc1Nc1ccc2c(c1)OCO2	-1.2
CCn1cc(C(=O)O)c(=O)c2cc(S(=O)(=O)N(C)C)ccc21	-1.2
O=C(Nc1ccc(N2CCOCC2)cc1)c1ccc(Cl)nc1	-0.7
CCOc1ccccc1NC(=O)COC(=O)C(CC)c1ccccc1 (stereo not given)	0.7
CCCCP(=O)(CCCC)c1ccccc1C(=O)O	-0.7
O=C(OCc1cc(=O)n2c(n1)sc1ccccc12)c1ccc(O)cc1O	-1.2
COc1ccc(NC(=S)Nc2ccc(S(N)(=O)=O)cc2)c(OC)c1	-0.3
CC(=O)c1c(C)nc2ccc(Br)cc2c1C(=O)O	0.7
COc1cccc(C2CC(c3cccs3)=NN2C(=S)Nc2ccccc2)c1OC (stereo not given)	2.5
COc1ccc(S(=O)(=O)N2CCC(C(=O)N3CCc4ccccc4C3)CC2)cc1Cl	0.7
CCOC(=O)c1cc2c(=O)n3ccccc3nc2n(Cc2ccccc2Cl)c1=N	-1.3
CCCCNS(=O)(=O)c1ccc(S(=O)(=O)NCc2ccncc2)cc1	-1.8
Cc1nc(N2CCC(C(N)=O)CC2)c2c(-c3cccs3)csc2n1	-2.2
CCOC(=O)C1=C(C)Nc2ccccc2N=C1NC(=O)CCCN1C(=O)c2ccccc2C1=O	-1.5
COc1cc([N+](=O)[O-])ccc1NC(=O)c1cccc(NC(=O)C(C)C)c1	2.2
COC(=O)C1=NN(C(C)=O)C2(CC(=O)N(c3cccc(C)c3)C2=O)C1 (stereo not given)	-0.1
CCN(C(=O)COc1ccccc1)C1CCCCC1	-1.5
O=C(Nc1nnc(-c2ccco2)o1)c1ccc2ccccc2c1	11.1
Cc1cc(NC(=O)CCC(=O)N(CC(=O)NC2CCCC2)c2ccccc2)no1	0.5
O=c1cc(COn2nnc3ccc(C(F)(F)F)cc32)nc2sccn12	-1.8
O=C(Nc1ccc2nc(-c3cccnc3)[nH]c2c1)C12CC3CC(CC(C3)C1)C2	-3.6
c1ccc(-c2nccc(-c3ccc(-n4cnc5ccccc54)cc3)n2)cc1	-0.9

SMILES	cellular ATP content (survival) [%]
Cc1ccc(/C(O)=C2\C(=O)C(=O)N(CCc3c[nH]c4ccccc34)C2c2cccnc2)cc1 (stereo not given)	1.1
CCCN1C(=O)/C(=C/c2ccc(N3CCCC3)c(C)c2)NC1=S	-2
CCN1C(=O)/C(=C/c2ccc(N3CCCC3)cc2)NC1=S	0.3
O=C(COC(=O)CCNS(=O)(=O)c1ccc2c(c1)OCCO2)NC1CCCc2ccccc21 (stereo not given)	-0.1
CCc1nnc(NC(=O)CCC(=O)NC2CCCCC2)s1	-0.3
CCCCNC(=O)Cc1ccc(Br)cc1	0.7
CC1CCC2C(=O)N(c3ccc(Cc4ccncc4)cc3)C(=O)C2C1 (stereo not given)	0.4
CC1(C(=O)NCCN2CCOCC2)C=CC2(CCCCC2)N1C(=O)c1ccccc1 (stereo not given)	-4.5
CC(=O)OCc1cc(-c2nn(C)c(=O)c3ccccc23)ccc1C	1.5
O=C(N/N=C/c1ccccc1OC(F)F)C1=COCCO1	0.4
O=S1(=O)C=CC(Sc2nc3ccccc3[nH]2)C1 (stereo not given)	7.3
Cc1ccc(S(=O)(=O)N2CCN(C(C)CC(=O)O)CC2)cc1 (stereo not given)	-0.8
O=C(OCCCC(=O)N1CCOCC1)c1ccccc1	-1
COc1cc(CN(C(=S)NCC(=O)NC2CCCC2)C2CCCC2)cc(OC)c1OC	0.8
CCOc1ccc(Nc2nc(Cc3nnc(SCC(=O)NC4CCCCC4)n3C)cs2)cc1	-0.1
COc1ccc(C(=O)OCC(=O)N(C)C2CCS(=O)(=O)C2)cc1S(=O)(=O)N1CCCc2ccccc21 (stereo not given)	1.7
COc1ccc2c(c1)N(C(=O)CSc1n[nH]c(C)n1)C(C)(C)C=C2C	5.3
COc1ccc(/C=C/C(=O)OCC(=O)Nc2cc(C(F)(F)F)ccc2Cl)cc1	-2.1
Cc1cc(C)c(C(=O)CN2C(=O)NC3(CCCCC3)C2=O)cc1C	-0.6
COc1ccc(S(=O)(=O)Oc2cccc(/C=N/N=C3/NC(=O)C(CC(=O)O)S3)c2)cc1 (stereo not given)	7.5
CCCN1CCC(NC(=O)Nc2cc(Cl)ccc2OC)CC1	0.1
CC(=O)N1CCN(c2ccc([N+](=O)[O-])c(NCc3cccnc3)c2)CC1	-0.8

SMILES	cellular ATP content (survival) [%]
N#Cc1cc(-c2ccccc2)nc(Oc2ccc(Cl)cc2)n1	-1.2
CCCn1nc2cc(C(=O)NCc3ccc(OC(F)(F)F)cc3)ccc2c1OCC	-1.1
Cc1ccc(S(=O)(=O)c2nc(-c3ccccc3)oc2NCc2cccnc2)cc1	3.8
Cc1ccc(Nc2nc(-c3ccc(S(=O)(=O)N4CCOCC4)cc3)cs2)cc1Cl	-1.8
CC(C)(C)N/N=C/c1c(O)n(-c2ccc(Cl)cn2)c(=O)c2ccccc12	-1.2
O=C(Nc1cccc(C2OCCCO2)c1)c1cccs1	-3.3
O=C(c1ccc2ccccc2c1)c1c[nH]cc1-c1ccccc1	0.1
Cc1ccccc1NC(=O)C12CC3CCC1(C)C3(C)CO2 (stereo not given)	3.2
CC12COC3(C(=O)Nc4ccccc4)CC1CCC32C (stereo not given)	0.2
CN(C1CCCCC1)S(=O)(=O)c1ccc(NC(=O)CCC(=O)O)cc1	-1.8
O=C(N[C@@H](Cc1ccccc1)C(=O)O)c1cccnc1	-0.2
O=[N+]([O-])c1ccc(Nc2nc(Cl)nc(NCCO)n2)cc1	-0.9
Cc1ccc(S(=O)(=O)N2CCN(C(=O)CSc3nnc(C)c(=O)[nH]3)CC2)cc1	0.3
O=C(NC(=S)N1CCN(c2ccccn2)CC1)c1ccco1	-0.1
COc1ccccc1NC(=O)C/C(C)=N/NC(=O)COc1c(Br)cc(Br)cc1OC	2.1
CCC(=O)N1CCc2cc(S(=O)(=O)CCC(=O)Nc3ccc(CC)cc3)ccc21	-3.3
O=c1[nH]c(CSc2nnc(-c3ccccc3)n2C2CCCCC2)nc2ccccc12	0.3
CC1C(c2ccccc2)=[N+]([O-])C2(CCCCC2)N1O (stereo not given)	-0.2
Cn1c(=O)c2c(nc(CN3CCN(Cc4ccccc4)CC3)n2CCN2CCOCC2)n(C)c1=O	2.6
CCOc1ccccc1-n1c(SCC(=O)Nc2nccs2)nnc1-c1ccoc1C	1.4
O=c1[nH]c(CCC2CCCC2)nc2ccccc12	-3.1
